Assay results taken from PubChem BioAssay (NCATS).
“And” between values parts separate entries of the source, which are not always exact repeats. Equal values may be shown once. Results filed as inconclusive are left out. A call without a number means that no potency is given here. More than one record can exist for a structure, and the calls need not agree. The source made the active and inactive calls. The call rests on the fitted dose curve; in most records, active means well fitted curve in the direction sought with a large enough effect; inconclusive means small, poorly fitted or top-dose-only effect, or another doubt; inactive means no such curve, though single readings can be large; an effect the other way counts as inactive or inconclusive.

Experiments:
[1] = target: Calcium and integrin-binding protein 1 (Homo sapiens) (UniProt Q99828); experiment: Primary qHTS for Identification of Calcium Integrin Binding Protein 1 (CIB1) Competitor (AID 1508620);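 further: GST tagged CIB1 binding a fluorescein labelled alphaIIb integrin peptide tracer; top concentration of the series differs between compounds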
How it was run: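 CIB1-GST (1 uM final) and compound incubated 15 min at room temperature before adding FITC-alphaIIb peptide tracer (100 nM final). Competition for binding read by fluorescence polarization (ex 480, em 540) after another 15 min at room temperature.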

[2] = Primary qHTS for inhibitors of nuclear receptor binding SET domain protein 2 (NSD2) in an isogenic RCH-ACV NSD2 p.E1099K mutant (9B) (AID 1645876); further: nearly all actives have a fitted effect of over 70% in size; further: potency means the concentration at half of the fitted maximal effect
[3] = Primary qHTS for inhibitors of nuclear receptor binding SET domain protein 2 (NSD2) in an RCH-ACV wild type WT cells (2C) (AID 1645877); further: nearly all actives have a fitted effect of over 70% in size; further: potency means the concentration at half of the fitted maximal effect

Sequence of Calcium and integrin-binding protein 1 (Homo sapiens) (Q99828 whole entry, looked up): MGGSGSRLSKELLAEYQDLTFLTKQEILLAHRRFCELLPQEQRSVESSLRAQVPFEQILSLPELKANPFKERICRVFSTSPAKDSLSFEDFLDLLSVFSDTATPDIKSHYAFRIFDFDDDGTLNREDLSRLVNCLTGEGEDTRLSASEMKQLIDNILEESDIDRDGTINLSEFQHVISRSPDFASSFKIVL

With `O=C(OCC1OC(Oc2ccc(O)cc2COC(=O)C2(O)C(O)CCC(=O)C2OC(=O)C2C=CCC2)C(OC(=O)C2C=CCC2)C(O)C1O)C1C=CCC1` (configuration not stated) as the molecule, how does the Potency [1] read?
The Potency was “inactive”.

What about the Potency [2] of the same molecule?
The Potency was “inactive”.

And the Potency [3]?
Its Potency is “inactive”.

With `O=C(O)c1ccncc1Nc1nn(CCN2CCC(F)(F)CC2)c2ccc(F)cc12` as the molecule, how does the Potency [1] read?
Its Potency is “inactive”.

What about the Potency [2] of the same molecule?
The Potency was “inactive”.

What about the Potency [3] of the same molecule?
Its Potency is “inactive”.

Which results are given for `O=C(/C=C/c1ccc(O)c(O)c1)O[C@H]1[C@H](OC2CCCCC2O)O[C@H](CO)[C@@H](O)[C@@H]1O` (some centres not stated)?
Potency [1]: inactive; Potency [2]: inactive; Potency [3]: inactive

What does the source list for `C=C1CCC2C(C)(C(=O)O)CCCC2(C)C1CC/C(C)=C\CO` (configuration not stated)?
Potency [1]: inactive; Potency [2]: inactive; Potency [3]: inactive

For `COc1cc(C2OCC3(O)C(c4ccc(O[C@@H]5O[C@H](CO)[C@@H](O)[C@H](O)[C@H]5O)c(OC)c4)OCC23O)ccc1O` (some centres not stated), which Potency [1] is on record?
The Potency was “inactive”.

And the Potency [2]?
Its Potency is “inactive”.

What about the Potency [3] of the same molecule?
The Potency was “inactive”.

What does the source list for `C/C=C/C=C/C=C/C(=O)OC1C=C2C(O)OC(=O)[C@]2(O)[C@@]2(C)CCCC(C)(C)[C@H]12` (some centres not stated)?
Potency [1]: inactive; Potency [2]: inactive; Potency [3]: inactive

Which results are given for `CC(=O)OC[C@@]12C(=O)C[C@@H](C)[C@]3(C[C@@H](c4ccoc4)OC3=O)[C@H]1CC[C@H](OC(C)=O)[C@]21CO1`?
Potency [1]: inactive; Potency [2]: inactive; Potency [3]: inactive

Which Potency [1] does the source give for `C=C1CCC2C(C)(C)CC(O)CC2(C)C1CCC(C)CC(=O)O` (configuration not stated) here?
Its Potency is “inactive”.

What about the Potency [2] of the same molecule?
The Potency was “inactive”.

And the Potency [3]?
Its Potency is “inactive”.

Which Potency [1] does the source give for `CC1(C(=O)O)CC[C@]2(C(=O)OC3OC(CO)C(O)C(O)C3O)CC[C@]3(C)C(=CCC4[C@@]5(C)CC[C@H](OC6OCC(O)C(O)C6OC6OC(CO)C(O)C(O)C6O)C(C)(C)C5CC[C@]43C)C2C1` (some centres not stated) here?
Its Potency is “inactive”.

What about the activity change, negative = viability loss [2] of the same molecule?
Its activity change, negative = viability loss is -7.26% [at 9.23 µM] (inactive).

And the activity change, negative = cell killing [3]?
Its activity change, negative = cell killing is -0.731% [at 9.23 µM] (inactive).

Which results are given for `CC/C=C\C(O)C(O)C1=C(C)C(=O)C2(O1)C(=O)NC(OC)(C(=O)c1ccccc1)C2O` (configuration not stated)?
Potency [1]: inactive; Potency [2]: inactive; Potency [3]: inactive

Which results are given for `COC(=O)C1=CO[C@@H](O[C@@H]2O[C@H](CO)[C@@H](O)[C@H](O)[C@H]2O)[C@H]2[C@@H]1C=C[C@]21C=C([C@H](C)OC(=O)/C=C/c2ccc(O[C@@H]3O[C@H](CO)[C@@H](O)[C@H](O)[C@H]3O)cc2)C(=O)O1`?
Potency [1]: inactive; Potency [2]: inactive; Potency [3]: inactive

With `C[C@H](O)C(O)(C(=O)OCc1ccccc1NC(=O)CCC(N)C(=O)O)[C@H](C)O` (some centres not stated) as the molecule, how does the Potency [1] read?
The Potency was “inactive”.

And the Potency [2]?
The Potency was “inactive”.

What about the Potency [3] of the same molecule?
The Potency was “inactive”.

What does the source list for `COc1ccc(C(=O)OC2C3C=COC(OC4OC(CO)C(O)C(O)C4O)C3C3(CO)OC23)cc1OC` (configuration not stated)?
Potency [1]: inactive; Potency [2]: inactive; Potency [3]: inactive

Which results are given for `CC1=C2C3OC(=O)C(C)C3(O)CCC2(C)CCC1` (configuration not stated)?
Potency [1]: inactive; Potency [2]: inactive; Potency [3]: inactive

Which results are given for `CC1CCC2C(C(=O)O)=CC3(O)CC(C)(C)CC123` (configuration not stated)?
Potency [1]: inactive; Potency [2]: inactive; Potency [3]: inactive

Which Potency [1] does the source give for `CC1CC2OCC3(O)CCC(O)C(C14CC(c1ccoc1)OC4=O)C23CO` (configuration not stated) here?
Its Potency is “inactive”.

And the Potency [2]?
The Potency was “inactive”.

What about the Potency [3] of the same molecule?
The Potency was “inactive”.

Which results are given for `CC(C)C1CCC(C(=O)N[C@@H](Cc2ccccc2)C(=O)O)CC1` (some centres not stated)?
Potency [1]: inactive; Potency [2]: inactive; Potency [3]: inactive

What does the source list for `C/C=C/C1OC2=C(C(=O)OC2(C)O)C(O)C1O` (configuration not stated)?
Potency [1]: inactive; Potency [2]: inactive; Potency [3]: inactive

Which Potency [1] does the source give for `COCC1OC(OC(C)(C)C2CCC3(C)C=C(C4CCC5C4(C)CC(O)C4OC(C(C)(C)O)CCC45C)CCC3O2)C(NC(C)=O)C(O)C1O` (configuration not stated) here?
Its Potency is “inactive”.

What about the Potency [2] of the same molecule?
The Potency was “inactive”.

What about the Potency [3] of the same molecule?
Its Potency is “inactive”.

With `COc1cc(O)cc(C)c1C(=O)O[C@H]1[C@@H](O)[C@@H](n2ccc(=O)[nH]c2=O)O[C@@H]1CO` as the molecule, how does the Potency [1] read?
The Potency was “inactive”.

What about the Potency [2] of the same molecule?
Its Potency is “inactive”.

What about the Potency [3] of the same molecule?
The Potency was “inactive”.

With `CC(C)=C1CC2C(CCC2(C)O)C(C)(O)CC1=O` (configuration not stated) as the molecule, how does the Potency [1] read?
The Potency was “inactive”.

What about the Potency [2] of the same molecule?
The Potency was “inactive”.

What about the Potency [3] of the same molecule?
The Potency was “inactive”.

With `C=C(CC/C=C(\C)C(=O)O)C1(O)CC=C(C)CC1` (configuration not stated) as the molecule, how does the Potency [1] read?
The Potency was “inactive”.

What about the Potency [2] of the same molecule?
Its Potency is “inactive”.

And the Potency [3]?
The Potency was “inactive”.

Which Potency [1] does the source give for `CC1=CC(=O)CC(C)(C)[C@@]1(O)/C=C/C(C)O[C@@H]1O[C@H](CO)[C@@H](O)[C@H](O)[C@H]1O` (some centres not stated) here?
The Potency was “inactive”.

What about the Potency [2] of the same molecule?
The Potency was “inactive”.

And the Potency [3]?
The Potency was “inactive”.

Which results are given for `Cc1noc2c1-c1ccccc1C(c1ccc(Cl)cc1)=N[C@H]2CC(N)=O`?
Potency [1]: inactive; Potency [2]: inactive and 590 nM (active); Potency [3]: inactive and 525 nM (active)
